Experiment [1] has as its system F380Y. Briefly: modulators of BK channel variants, profiling panel, selectivity assay, cell-based, U2OS BacMam, thallium flux, beta subunits (AID 1259406).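 Note: initial slope of Thallos dye fluorescence rise after thallium is added; log ratio against the mean of 0.3% DMSO vehicle wells on the same plate.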 As to conditions: at 30 µM.
For experiment [2], the system named is F380Y/beta1. The experiment is described as above. Conditions: at 30 µM.
For experiment [3], the system named is F380Y/beta2Delta. The experiment is described as above. Conditions: at 30 µM.
Experiment [4] has as its system F380Y/beta4. The experiment is described as above. As to conditions: at 30 µM.
Experiment [5] deals with Calcium-activated potassium channel subunit alpha-1 (Homo sapiens) + Leucine-rich repeat-containing protein 26 (Homo sapiens) (UniProt Q12791+Q2I0M4). Described as above. As to conditions: F380Y/Slo1WT/gamma1, at 30 µM.
Chain of Calcium-activated potassium channel subunit alpha-1 (Homo sapiens) + Leucine-rich repeat-containing protein 26 (Homo sapiens) (Q2I0M4 whole entry, looked up, one chain of several): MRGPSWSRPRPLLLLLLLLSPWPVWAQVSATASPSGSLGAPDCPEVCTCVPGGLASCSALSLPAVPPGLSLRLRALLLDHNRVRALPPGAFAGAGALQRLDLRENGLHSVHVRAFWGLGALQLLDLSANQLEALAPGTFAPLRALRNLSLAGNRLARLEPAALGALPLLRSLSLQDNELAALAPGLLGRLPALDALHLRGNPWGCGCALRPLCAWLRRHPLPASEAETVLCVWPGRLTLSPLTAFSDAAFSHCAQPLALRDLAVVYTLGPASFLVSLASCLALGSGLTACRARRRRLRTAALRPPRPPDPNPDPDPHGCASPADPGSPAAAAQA
The test system of experiment [6] is R275C. The description is as above. Conditions: at 30 µM.
Experiment [7] has as its system R275C/beta1. The experiment is described as above. Conditions: at 30 µM.
For experiment [8], the system named is R275C/beta2Delta. Described as above. Conditions: at 30 µM.
The test system of experiment [9] is R275C/beta4. The experiment is described as above. As to conditions: at 30 µM.
Experiment [10] concerns R275C/Slo1WT/beta2. Described as above. Conditions: at 30 µM.
Experiment [11] in a line: UWB1.289 ovarian carcinoma cell growth inhibition, synergistic combos for chromothripsis tumors, BGB or cisplatin combos (AID 1671456; in the data active = inhibition above about 80%;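 note: cells exposed to compound for four days; 0% = vehicle DMSO and 100% = killing by high DMSO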). Conditions: UWB1.289 ovarian carcinoma cells, stronger effect = higher value.
Experiment [12] is described as follows: LFS_MB_2R medulloblastoma cell growth inhibition, synergistic combos for chromothripsis tumors, cisplatin combos (AID 1671457; in the data active = inhibition above about 80%;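 note: cells exposed to compound for four days before readout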). As to conditions: LFS_MB_2R medulloblastoma cells, stronger effect = higher value.
Experiment [13] is described as follows: MDA-MB-436 breast carcinoma cell growth inhibition, synergistic combos for chromothripsis tumors, BGB or cisplatin combos (AID 1671458; call rule not given here;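 note: cells exposed for 96 hours; 0% = vehicle DMSO and 100% = killing by high DMSO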). Conditions: MDA-MB-436 breast carcinoma growth inhibition, drug combinations, stronger effect = higher value.
Experiment [14] in a line: UWB1.289_BRCA1 ovarian cancer growth, cell-based, BGB or cisplatin combinations (AID 1671459; in the data active = inhibition above about 80%). Conditions: UWB1.289 BRCA1 ovarian carcinoma, drug combinations, stronger effect = higher value.
Experiment [15] can be described thus: human astrocyte viability loss, single and combined drugs, cytotoxicity control for chromothriptic childhood tumor combination screen, cell-based, BGB or cisplatin IC20 combos (AID 1671460; in the data active = inhibition above about 80%;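 note: cells exposed to compounds for 96 hours before viability readout; 0% = vehicle and 100% = killing control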). Conditions: Human astrocytes, drug combinations, stronger effect = higher value.
Experiment [16] in a line: growth inhibition of BT084 medulloblastoma cells, cell-based, ICGC_MB145, cisplatin and BGB IC40 combos (AID 1671461; in the data active = inhibition above about 80%;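 note: cells exposed to drugs for 96 hours; 0% = vehicle DMSO and 100% = high DMSO full killing control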). As to conditions: drug combinations, stronger effect = higher value.
A short description of experiment [17]: growth inhibition of RCMB18 medulloblastoma cells, cell-based, cisplatin and BGB IC40 combos (AID 1671462; in the data active = inhibition above about 80%;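 note: cells exposed to compound for four days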). As to conditions: stronger effect = higher value.
Experiment [18] is described as follows: growth inhibition of CRL1545 osteosarcoma cells, cell-based, cisplatin and BGB IC20 combos (AID 1671464; in the data active = inhibition above about 80%;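 note: cells exposed to compound for 96 hours before readout; 0% = vehicle DMSO and 100% = high DMSO killing control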). As to conditions: stronger effect = higher value.
The mark [19] stands for this setting: measured here: combination with cisplatin, at 0.5 µM.

SMILES strings stand for the structures. Where “and” joins values, the source holds several entries; their conditions need not be identical. Equal entries are not always repeated. Calls of active or inactive are those of the source.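 Rule for the calls, unless noted: active = thallium flux through the channel raised or lowered by more than 3 SD from vehicle-only wells, actives on both sides; inactive = the rest.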

As to `CNCC(O)c1ccc(O)c(O)c1` (stereo not drawn), the log fold change Tl+ flux in experiment [1] is -0.0223 (inactive); in [2], -0.0248 (inactive); in [3], 0.0367 (inactive); in [4], -0.0084 (inactive); in experiment [5], 0.0503 (inactive); in [6], 0.0399 (inactive). In addition, the log fold change Tl+ flux is -0.0203 (inactive) in experiment [7], -0.0287 (inactive) in experiment [8], -0.0313 (inactive) in experiment [9] and -0.0974 (inactive) in experiment [10].
Turning to `C[C@@H]1CN(CCCn2c3ccccc3c3ccccc32)C[C@H](C)N1`, the log fold change Tl+ flux in experiment [1] is 0.145 (active); in experiment [2], 0.208 (active); in experiment [3] it was 0.138 (active); in experiment [4], 0.64 (active); in [5], 0.0245 (inactive); in experiment [6] it was 0.377 (active). Moreover, the log fold change Tl+ flux in experiment [7] is 0.219 (active); in experiment [8], 0.146 (active); in [9], 0.312 (active); in experiment [10], 0.00517 (inactive).
In the case of `Cc1cccc(C)c1OCC(C)N` (stereo not drawn), the log fold change Tl+ flux in experiment [1] is -0.014 (inactive); in [2], 0.0282 (inactive); in experiment [3], 0.00522 (inactive); in [4], 0.033 (inactive); in experiment [5], 0.0106 (inactive); in experiment [6], 0.0441 (inactive). Moreover, the log fold change Tl+ flux in experiment [7] is 0.0258 (inactive); in experiment [8], 0.00537 (inactive); in experiment [9] it was 0.0107 (inactive); in [10] it was 0.0729 (inactive).
Take `COc1cc(C)c(Cc2cnc(N)nc2N)cc1OC`: the log fold change Tl+ flux was 0.0111 (inactive) in experiment [1]; 0.0334 (inactive) in experiment [2]; 0.0137 (inactive) in [3]; 0.0281 (inactive) in experiment [4]; 0.0784 (inactive) in experiment [5]; -0.0521 (inactive) in experiment [6]. In addition, the log fold change Tl+ flux in experiment [7] was 0.0546 (inactive); in [8], 0.0143 (inactive); in experiment [9], 0.00157 (inactive); in experiment [10] it was 0.0258 (inactive).
`Nc1ccn([C@H]2CC[C@@H](CO)O2)c(=O)n1`: the log fold change Tl+ flux in experiment [1] was 0.0263 (inactive); in experiment [2] it was 0.0264 (inactive); in experiment [3], -0.0145 (inactive); in [4] it was 0.0289 (inactive); in experiment [5], 0.0157 (inactive); in experiment [6], -0.0969 (inactive). For the same compound, the log fold change Tl+ flux was -0.00164 (inactive) in experiment [7], -0.00877 (inactive) in [8], 0.00428 (inactive) in [9] and 0.0272 (inactive) in [10].
Take `O=C(CCNNC(=O)c1ccncc1)NCc1ccccc1`: the log fold change Tl+ flux in [1] was 0.000985 (inactive); in experiment [2], 0.00246 (inactive); in [3] it was -0.0162 (inactive); in [4] it was 0.0308 (inactive); in experiment [5] it was 0.00963 (inactive); in experiment [6] it was -0.0947 (inactive). For the same compound, the log fold change Tl+ flux in [7] is -0.0338 (inactive); in [8], 0.038 (inactive); in experiment [9], 0.0195 (inactive); in experiment [10] it was 0.0406 (inactive).
For `CCN(CC)CC1CCCCN1CC(=O)N1c2ccccc2C(=O)Nc2cccnc21` (stereo not drawn), the log fold change Tl+ flux in experiment [1] is -0.00678 (inactive); in experiment [2] it was 0.0276 (inactive); in experiment [3], 0.0497 (inactive); in [4], -0.01 (inactive); in [5], 0.0283 (inactive); in experiment [6], -0.0778 (inactive). In addition, the log fold change Tl+ flux in experiment [7] was 0.0108 (inactive); in experiment [8], 0.0199 (inactive); in experiment [9], 0.0303 (inactive); in experiment [10], 0.0393 (inactive).
Consider `CC(C)(C)NC(=O)[C@H]1CC[C@H]2[C@@H]3CC[C@H]4NC(=O)C=C[C@]4(C)[C@H]3CC[C@]12C`, for which the log fold change Tl+ flux is 0.0287 (inactive) in [1]; 0.0111 (inactive) in experiment [2]; 0.0468 (inactive) in experiment [3]; 0.00105 (inactive) in experiment [4]; -0.00445 (inactive) in experiment [5]; -0.0443 (inactive) in [6]. For the same compound, the log fold change Tl+ flux is -0.0219 (inactive) in experiment [7], 0.0533 (inactive) in experiment [8], 0.00132 (inactive) in [9] and -0.0253 (inactive) in [10].
Consider `CCn1cc(C(=O)O)c(=O)c2cc(F)c(N3CCNCC3)nc21`, for which the inhibition in experiment [11] (at 0.5 µM) is -10.7% (inactive) and 1.4% (inactive); in experiment [11] (measured here: inhibition with BGB combination, at 0.05 µM) it was -29.8% and -21.6%; in experiment [11] (measured here: inhibition with cisplatin combination, at 0.05 µM) it was -19.7% and -11.2%; in experiment [12] (at 0.5 µM), -18.7% (inactive) and -16.6% (inactive); in experiment [12] (setting [19]) it was -8.22% and -12.2%; in experiment [12] (measured here: combination with cisplatin, at 5 µM), -10.3% and -8.58%. Moreover, the inhibition was -9.05% (inactive) and -13.8% (inactive) in experiment [13] (at 0.5 µM); -10.2% and -4.34% in [13] (measured here: BGB combination, at 0.5 µM); -20.2% and -12.6% in [13] (measured here: BGB combination, at 5 µM); -12.3% and -35.3% in experiment [13] (measured here: cisplatin combination, at 0.5 µM); -9.88% and -14.8% in experiment [13] (measured here: cisplatin combination, at 5 µM); -1.06% and 7.56% in experiment [14] (BGB combination, concentration series, at 5 µM). Besides, the inhibition was -12.5% (inactive) and 3.88% (inactive) in experiment [14] (at 0.5 µM); 0.876% and 19.6% in experiment [14] (cisplatin combination, concentration series, at 5 µM); 8.11% (inactive) and 6.08% (inactive) in experiment [15] (at 0.5 µM); 13.6% and -6.3% in experiment [15] (measured here: combo with BGB IC20, at 0.5 µM); -5.13% and 23.3% in experiment [15] (measured here: combo with cisplatin IC20, at 0.5 µM); -14.2% (inactive) in experiment [16] (at 0.5 µM). Besides, the inhibition was -20.2% and 4.87% in experiment [16] (cisplatin combination, at 0.5 µM); -328% and -22.3% in experiment [16] (cisplatin combination, at 5 µM); -15.2% and 5.81% in experiment [16] (measured here: BGB IC40 combination 0.05 uM, at 0.05 µM); -15.6% and -14.8% in experiment [16] (single agent, at 5 µM); -23.5% (inactive) and -3.9% (inactive) in [17] (at 0.5 µM); -47.1% and 18.7% in [17] (cisplatin combo, at 5 µM). In addition, the inhibition in [17] (measured here: BGB IC40 combination, at 0.05 µM) was -10.4% and 1.16%; in experiment [17] (setting [19]), -40.4% and 9.59%; in [17] (single agent, at 5 µM), -15.2% and -21.3%; in [18] (at 0.5 µM), 9.99% (inactive) and 6.3% (inactive); in experiment [18] (measured here: with BGB IC20 combination, at 0.5 µM), -15.9% and 0.601%; in experiment [18] (measured here: with cisplatin IC20 combination, at 0.5 µM), 21.7% and 9.15%. Also, the inhibition in experiment [18] (single agent, at 0.05 µM) is -9.98% and 9.98%; in experiment [18] (single agent, at 5 µM), -24.6% and 24.3%.
In the case of `CCCc1c(OCCCCc2nn[nH]n2)ccc(C(C)=O)c1O`, the log fold change Tl+ flux in experiment [1] was 0.0613 (inactive); in experiment [3], 0.0962 (active); in experiment [5] it was 0.186 (active); in experiment [6] it was 0.0659 (inactive); in [7] it was 0.282 (active); in experiment [8] it was 0.193 (active).

The values above are taken from PubChem BioAssay.
